Data reported in PubChem BioAssay AID493194 (Broad Institute, 2011).
Measured potencies and affinities stand elsewhere. Inconclusive results are not listed. Activity calls are given as the source filed them.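 Rule for the calls: active = a valid curve of falling signal whose half-effect concentration is at most ten times the top tested dose; inconclusive = flat curve at 30 to 70% inhibition, or poor fit; inactive = signal rise, flat within 30%, or potency beyond limit.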

Target: Scavenger receptor class B member 1 (Mus musculus) (UniProt Q61009)
Test: inhibitors of SR-BI mediated HDL lipid uptake, dose response, ldlA[mSR-BI] cells, fluorescence, cherry pick (AID 493194);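 note: CHO cells lacking LDL receptor and overexpressing mouse SR-BI; cellular uptake of fluorescently labeled HDL measured as cell fluorescence; 0% = median of neutral control wells and -100% = median of positive control wells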
Details: CHO ldlA[mSR-BI] DiI-HDL uptake fluorescence, 3 h; series mostly up to 35 µM; activity change, negative = inhibition: at the top concentration

Scavenger receptor class B member 1 (Mus musculus), sequence (Q61009 whole entry, looked up): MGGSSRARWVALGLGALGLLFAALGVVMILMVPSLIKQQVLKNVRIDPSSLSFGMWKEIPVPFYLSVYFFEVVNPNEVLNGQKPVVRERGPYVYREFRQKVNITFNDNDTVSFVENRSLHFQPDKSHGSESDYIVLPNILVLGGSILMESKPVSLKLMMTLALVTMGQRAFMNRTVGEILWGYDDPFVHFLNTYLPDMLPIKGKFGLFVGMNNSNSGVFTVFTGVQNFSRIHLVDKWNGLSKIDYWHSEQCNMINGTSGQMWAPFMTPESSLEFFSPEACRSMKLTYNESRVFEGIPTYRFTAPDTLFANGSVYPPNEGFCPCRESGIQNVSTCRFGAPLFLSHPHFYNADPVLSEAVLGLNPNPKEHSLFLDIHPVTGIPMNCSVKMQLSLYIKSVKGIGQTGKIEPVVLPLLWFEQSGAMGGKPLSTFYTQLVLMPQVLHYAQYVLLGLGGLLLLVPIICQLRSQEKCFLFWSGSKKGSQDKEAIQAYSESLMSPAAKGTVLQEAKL

Activity change, negative = inhibition, inactive:
COc1ccc(CCNC(=O)CCC(=O)N2CC(C)Oc3ccc(Cl)cc32)cc1OC (centres undefined) -10.9%
COc1ccc(OC)c(CCNC(=O)c2ccc(NC3=NC4CS(=O)(=O)CC4S3)cc2)c1 (centres undefined) 2.45%
O=C(Nc1cccc(S(=O)(=O)N2CCOCC2)c1)C1CCN(S(=O)(=O)c2ccccc2)CC1 19.9%
CC1CCCCC1NC(=O)c1nn(C)c2c1CS(=O)(=O)c1ccccc1-2 (centres undefined) -33.5%
Cc1ccccc1C(=O)Nc1cc(NC(=O)c2ccccc2C)cc(C(=O)O)c1 30.6%
CCOC(=O)C1=C(CNCCOc2ccc(OC)cc2)NC(=O)NC1c1ccc2c(c1)OCO2 (centres undefined) 3.06%
O=C1C2C3C=CC(C3)C2C(=O)N1c1cccc(N2C(=O)C3C4C=CC(C4)C3C2=O)n1 (centres undefined) 100%
CCCc1cc(-c2[nH]ncc2-c2ccc(C(=O)OCC)o2)c(O)cc1O 46.8%
CC(C)(C)N(Cc1ccccc1)C(=O)COC(=O)CN1C(=O)NC2(CCCC2)C1=O 55.6%
COc1ccc(-c2nnc(SCC(=O)Nc3ncc(C(F)(F)F)cc3Cl)n2CC(C)C)cc1 -12.1%
Oc1csc(Cc2nc(-c3ccc4ccccc4c3)cs2)n1 -25.9%
COc1ccc2c(c1)OC[C@H]1[C@H]2N2C(=O)c3cc(Cl)ccc3NC(=O)[C@@]2(C)[C@H]1c1ccccc1 6.23%
CC(C)C(C(=O)OCC(=O)c1ccc2c(c1)NC(=O)CO2)N1C(=O)c2ccccc2C1=O (centres undefined) -3.1%
COC(=O)[C@@]1(Cc2ccc(F)cc2)[C@H]2c3cc(C(=O)N4CCCC4)n(CCCNc4ncc(C(F)(F)F)cc4Cl)c3C[C@H]2CN1C(=O)c1ccccc1 22.1%
